The record followed here is PubChem BioAssay (EPA / NIEHS).

Calls of active or inactive are those of the source. How the source made its calls: active means hit-call score of the fitted dose curve at least 0.9, where 1 is the maximum; inactive means score below 0.9.

Test [1] has as its target Bile acid receptor (Homo sapiens) (UniProt Q96RI1). Nature of the test: ATG_IR1_CIS: Attagene CIS-FACTORIAL HepG2 Assay for human Nuclear Receptor Subfamily 1 Group H Member 4 (NR1H4), IR1 submotif (AID 2282946). Conditions: IR1 reporter transcription, actives raise or lower the signal. The gist of the method:
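HepG2 cells transiently transfected with multiplexed cis-element reporter units read endogenous transcription factor activity. After 24 h compound exposure, reporter mRNA was quantified by RT-PCR, fluorescent labelling, HpaI digestion and capillary electrophoresis; bidirectional fitting versus DMSO baseline.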

The nature of test [2]: ATG_GRE_CIS: Attagene CIS-FACTORIAL HepG2 Assay for human Glucocorticoid Response Elements (GRE) (AID 2282947). The note with it: HepG2 GRE cis-reporter, Attagene multiplex mRNA; actives raise or lower the signal. The method, boiled down:
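Reporter transcripts read by RT-PCR with capillary electrophoresis fluorescence after a 24 h chemical exposure of HepG2 cells transiently transfected with multiple cis-element reporter units. Gain or loss fitted against DMSO.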

Test [3] is described as follows: ATG_ISRE_CIS: Attagene CIS-FACTORIAL HepG2 Assay for human Interferon Regulatory Factor 1 (IRF1) binding to an Interferon-Stimulated Response Element (ISRE) (AID 2282948). Conditions: HepG2 ISRE cis-reporter (Attagene), mRNA transcription readout; actives raise or lower the signal. The method, boiled down:
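Read-out: fluorescent RT-PCR products resolved by capillary electrophoresis, reporting endogenous transcription factor activity via ISRE-driven reporter mRNA in transfected HepG2 cells dosed for 24 h; gain or loss fitted relative to DMSO.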

Test [4] is described as follows: ATG_M_32_CIS: Attagene CIS-FACTORIAL HepG2 Assay for M32 Transcription Factor (Internal Marker) (AID 2282949).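 Further: background control marker of the multiplexed CIS panel rather than a real target.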 The note with it: HepG2 Attagene cis-factorial M32 reporter, mRNA; actives raise or lower the signal. The method, boiled down:
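HepG2 human liver cells transiently transfected with cis-promoter-driven multiple reporter transcription units, dosed 24 h. Reporter mRNA quantified by RT-PCR, FAM-labelled primer extension, HpaI digest and capillary electrophoresis; bidirectional fit versus DMSO baseline.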

Test [5] deals with Hypoxia-inducible factor 1-alpha (Homo sapiens) (UniProt Q16665). Nature of the test: ATG_HIF1a_CIS: Attagene CIS-FACTORIAL HepG2 Assay for human Hypoxia Inducible Factor 1 (HIF1A) (AID 2282951). Conditions: HepG2 Attagene cis-factorial HIF1a reporter transcription; actives raise or lower the signal. The gist of the method:
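HepG2 cells transiently transfected with multiplexed cis-promoter reporter units; reporter mRNA read 24 h after dosing by RT-PCR, 6-FAM primer-extension labelling, HpaI digestion and capillary electrophoresis. Bidirectional fit versus DMSO baseline.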

Test [6] deals with Hepatocyte nuclear factor 6 (Homo sapiens) (UniProt Q9UBC0). Nature of the test: ATG_HNF6_CIS: Attagene CIS-FACTORIAL HepG2 Assay for human Hepatocyte Nuclear Factor 6 (HNF6) (AID 2282952). Conditions: HepG2 Attagene cis-factorial HNF6 reporter transcription; actives raise or lower the signal. The gist of the method:
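Readout: fluorescent reporter-transcript fragments resolved by capillary electrophoresis after RT-PCR, reflecting endogenous factor activity in transfected HepG2. Exposure 24 h. Gain or loss of signal fitted bidirectionally against DMSO.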

For test [7], the target named is Heat shock factor protein 1 (Homo sapiens) (UniProt Q00613). Nature of the test: ATG_HSE_CIS: Attagene CIS-FACTORIAL HepG2 Assay for human Heat Shock Transcription Factor 1 (HSE) (AID 2282953). Conditions: HepG2 HSE cis-reporter, Attagene RNA transcription; actives raise or lower the signal. The gist of the method:
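After a 24 h incubation with test chemical, transfected HepG2 cells were harvested for RNA; reporter transcripts were measured by RT-PCR and capillary electrophoresis. Values reflect gain or loss of signal relative to DMSO.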

A short description of test [8]: ATG_MRE_CIS: Attagene CIS-FACTORIAL HepG2 Assay for human Metal Responsive Element (MRE) (AID 2282954). The note with it: HepG2 MRE cis-reporter transcription, Attagene multiplex; actives raise or lower the signal. The gist of the method:
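Endogenous MRE-dependent transcription read as reporter mRNA in transiently transfected human HepG2 cells at 24 h. RNA reverse-transcribed, PCR-amplified, labelled and resolved by capillary electrophoresis; gain or loss relative to DMSO.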

A short description of test [9]: ATG_PBREM_CIS: Attagene CIS-FACTORIAL HepG2 Assay for human Phenobarbital-responsive Enhancer Module (PBREM) (AID 2282955). Conditions: HepG2 PBREM cis-reporter, Attagene multiplexed transcription; actives raise or lower the signal. The method, boiled down: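 HepG2 cells transiently transfected with multiple cis-regulated reporter transcription units; endogenous factor activity at the PBREM element measured as reporter mRNA 24 h after dosing, via RT-PCR and capillary electrophoresis of fluorescent fragments; bidirectional fitting versus DMSO.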

For test [10], the target named is Paired box protein Pax-6 (Homo sapiens) (UniProt P26367). Nature of the test: ATG_Pax6_CIS: Attagene CIS-FACTORIAL HepG2 Assay for human Paired Box 6 (PAX6) (AID 2282956). Conditions: HepG2 CIS-FACTORIAL PAX6 reporter transcription, RNA readout; actives raise or lower the signal. The gist of the method:
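Readout: reporter transcript fluorescence after RT-PCR and capillary electrophoresis. Cells: HepG2, transiently transfected with cis-regulated MRTUs. Exposure 24 h. Gain or loss of signal fitted bidirectionally relative to DMSO.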

A short description of test [11]: ATG_PXRE_CIS: Attagene CIS-FACTORIAL HepG2 Assay for human Pregnane X Receptor Element (PXRE) (AID 2282957). The note with it: HepG2 Attagene CIS-FACTORIAL PXRE reporter, mRNA; actives raise or lower the signal. The method, boiled down:
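Read-out: fluorescence of reporter-specific RT-PCR products resolved by capillary electrophoresis, fitted bidirectionally relative to DMSO. Human HepG2 liver cells carried transfected cis-promoter reporter units and were exposed to chemicals for 24 h.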

Test [12] can be described thus: ATG_PPRE_CIS: Attagene CIS-FACTORIAL HepG2 Assay for human Peroxisome Proliferator-activated Response Element (PPRE) (AID 2282958). Conditions: HepG2 PPRE cis-element reporter, Attagene transcription factor profiling; actives raise or lower the signal. The method, boiled down: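 HepG2 cells transiently transfected with multiplexed cis-element reporter units measure endogenous transcription factor activity. After 24 h compound exposure, reporter mRNA is quantified by RT-PCR, 6-FAM labeling, HpaI digestion and capillary electrophoresis; bidirectional fits are made against DMSO baseline.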

Test [13] in a line: ATG_RORE_CIS: Attagene CIS-FACTORIAL HepG2 Assay for human RAR-related Orphan Receptor Element (RORE) (AID 2282959). The note with it: HepG2 Attagene cis-factorial RORE reporter, mRNA; actives raise or lower the signal. The gist of the method: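 HepG2 cells transiently transfected with multiple cis-element reporter transcription units, exposed to chemical for 24 h. Reporter mRNA quantified by RT-PCR, 6-FAM primer-extension labeling, HpaI digestion and capillary electrophoresis; bidirectional fit versus DMSO baseline.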

Test [14] in a line: ATG_Sox_CIS: Attagene CIS-FACTORIAL HepG2 Assay for human SRY-box transcription factor (SOX) (AID 2282960). The note with it: HepG2 Attagene cis-factorial SOX reporter, mRNA; actives raise or lower the signal. The gist of the method: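 HepG2 cells transiently transfected with cis-element-driven multiple reporter transcription units, dosed 24 h; reporter mRNA measured by RT-PCR, FAM labelling, HpaI digestion and capillary electrophoresis. Bidirectional fit versus DMSO baseline.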

Test [15] has as its target Transcription factor Sp1 (Homo sapiens) (UniProt P08047). Nature of the test: ATG_Sp1_CIS: Attagene CIS-FACTORIAL HepG2 Assay for human Specificity Protein 1 (Sp1) (AID 2282961). Conditions: HepG2 Sp1 cis-reporter transcription, actives raise or lower the signal. The method, boiled down:
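HepG2 cells transiently transfected with multiple reporter transcription units driven by cis-regulatory elements; Sp1-responsive reporter mRNA measured 24 h after dosing by RT-PCR and capillary electrophoresis fluorescence, fitted bidirectionally against DMSO baseline.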

Test [16] can be described thus: ATG_SREBP_CIS: Attagene CIS-FACTORIAL HepG2 Assay for human Sterol Regulatory Element Binding (SREBP) (AID 2282962). Conditions: HepG2 Attagene cis-factorial SREBP reporter, mRNA; actives raise or lower the signal. The method, boiled down:
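Readout: fluorescent reporter-transcript peaks resolved by capillary electrophoresis after RT-PCR. Cells were human HepG2 carrying transfected cis-promoter reporter constructs, dosed for 24 h. Gain or loss of signal was fitted against DMSO controls.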

The target in test [17] is Signal transducer and activator of transcription 3 (Homo sapiens) (UniProt P40763). Nature of the test: ATG_STAT3_CIS: Attagene CIS-FACTORIAL HepG2 Assay for human Signal Transducer and Activator of Transcription 3 (STAT3) (AID 2282963). The note with it: HepG2, Attagene cis-factorial STAT3 reporter transcription; actives raise or lower the signal. The method, boiled down: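 Readout is reporter transcript quantified by RT-PCR and capillary electrophoresis, with 6-FAM primer extension and HpaI digestion. Total RNA is taken 24 h after dosing transiently transfected HepG2 carrying cis-regulated reporter units. Bidirectional fit against DMSO.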
Sequence of Signal transducer and activator of transcription 3 (Homo sapiens) (P40763 whole entry, looked up): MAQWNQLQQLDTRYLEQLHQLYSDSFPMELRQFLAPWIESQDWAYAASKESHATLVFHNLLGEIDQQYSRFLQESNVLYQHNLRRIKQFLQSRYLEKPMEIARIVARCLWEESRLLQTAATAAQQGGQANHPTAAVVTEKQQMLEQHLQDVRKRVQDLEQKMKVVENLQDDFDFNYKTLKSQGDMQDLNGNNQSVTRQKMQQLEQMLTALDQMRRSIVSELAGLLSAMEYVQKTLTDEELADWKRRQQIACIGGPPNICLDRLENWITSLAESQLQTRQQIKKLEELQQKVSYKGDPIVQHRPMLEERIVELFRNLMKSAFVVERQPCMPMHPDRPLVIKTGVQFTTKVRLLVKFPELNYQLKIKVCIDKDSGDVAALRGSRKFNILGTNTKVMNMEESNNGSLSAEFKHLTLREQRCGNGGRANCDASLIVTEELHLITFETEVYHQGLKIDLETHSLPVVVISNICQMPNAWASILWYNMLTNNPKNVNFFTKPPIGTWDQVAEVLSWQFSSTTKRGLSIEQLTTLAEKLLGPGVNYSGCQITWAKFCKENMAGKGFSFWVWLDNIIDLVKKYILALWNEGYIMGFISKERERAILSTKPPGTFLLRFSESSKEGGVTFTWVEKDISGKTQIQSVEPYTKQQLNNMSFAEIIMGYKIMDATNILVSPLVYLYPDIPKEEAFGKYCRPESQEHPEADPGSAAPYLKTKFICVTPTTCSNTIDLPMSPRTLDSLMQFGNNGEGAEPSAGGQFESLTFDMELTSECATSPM

Test [18] is described as follows: ATG_TA_CIS: Attagene CIS-FACTORIAL HepG2 Assay for human TA Basal Promoter (AID 2282964). Conditions: HepG2 Attagene CIS-factorial TA basal promoter reporter; actives raise or lower the signal. The gist of the method:
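Multiplexed mRNA reporter assay, HepG2, 24 h. Reporter cDNA amplified, 6-FAM primer-extended, HpaI-cut, CE-sized; DMSO = negative control and baseline.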

The nature of test [19]: ATG_TCF_b_cat_CIS: Attagene CIS-FACTORIAL HepG2 Assay for human T-Cell-Factor with beta-catenin (TCF/b-cat) (AID 2282965). The note with it: HepG2 TCF/beta-catenin cis-reporter transcription, actives raise or lower the signal. The method, boiled down: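 Endogenous TCF/LEF activity read as reporter transcript level via RT-PCR and capillary electrophoresis fluorescence in transfected HepG2, 24 h exposure; gain or loss of signal fitted against DMSO controls.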

A short description of test [20]: ATG_M_06_CIS: Attagene CIS-FACTORIAL HepG2 Assay for M06 Transcription Factor (Internal Marker) (AID 2282950). The note with it: HepG2 Attagene CIS-FACTORIAL M06 internal marker reporter; actives raise or lower the signal. The gist of the method:
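Fluorescence-labelled RT-PCR products from cis-promoter reporter units, cut with HpaI and resolved by capillary electrophoresis, give the signal. Cells are human HepG2, dosed for 24 h. Serves as background control, fitted relative to DMSO.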

Sequence of Paired box protein Pax-6 (Homo sapiens) (P26367 whole entry, looked up): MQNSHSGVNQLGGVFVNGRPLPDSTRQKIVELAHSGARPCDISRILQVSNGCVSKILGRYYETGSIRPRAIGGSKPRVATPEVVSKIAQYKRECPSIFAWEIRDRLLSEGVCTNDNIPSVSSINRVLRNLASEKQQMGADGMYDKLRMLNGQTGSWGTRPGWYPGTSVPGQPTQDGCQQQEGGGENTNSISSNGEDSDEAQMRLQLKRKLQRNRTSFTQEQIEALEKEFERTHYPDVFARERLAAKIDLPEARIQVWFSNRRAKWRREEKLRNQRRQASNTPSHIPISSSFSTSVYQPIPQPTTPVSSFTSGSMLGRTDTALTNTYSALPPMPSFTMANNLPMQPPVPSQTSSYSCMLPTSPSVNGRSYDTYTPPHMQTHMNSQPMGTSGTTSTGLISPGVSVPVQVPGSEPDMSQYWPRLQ
Sequence of Heat shock factor protein 1 (Homo sapiens) (Q00613 whole entry, looked up): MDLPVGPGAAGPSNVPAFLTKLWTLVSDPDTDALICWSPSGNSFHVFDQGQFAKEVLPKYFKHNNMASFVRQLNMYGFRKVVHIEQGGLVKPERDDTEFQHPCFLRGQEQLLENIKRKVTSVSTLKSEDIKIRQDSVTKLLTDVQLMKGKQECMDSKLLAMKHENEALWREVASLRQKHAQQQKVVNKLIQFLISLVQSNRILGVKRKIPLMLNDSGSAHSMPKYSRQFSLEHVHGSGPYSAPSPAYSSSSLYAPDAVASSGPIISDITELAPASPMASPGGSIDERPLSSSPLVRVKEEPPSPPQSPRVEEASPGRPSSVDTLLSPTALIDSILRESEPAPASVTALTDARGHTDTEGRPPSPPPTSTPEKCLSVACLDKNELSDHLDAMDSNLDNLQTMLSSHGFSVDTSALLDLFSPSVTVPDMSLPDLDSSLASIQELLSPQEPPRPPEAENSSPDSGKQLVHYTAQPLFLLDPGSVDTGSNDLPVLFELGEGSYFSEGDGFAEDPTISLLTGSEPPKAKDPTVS
Sequence of Transcription factor Sp1 (Homo sapiens) (P08047 whole entry, looked up): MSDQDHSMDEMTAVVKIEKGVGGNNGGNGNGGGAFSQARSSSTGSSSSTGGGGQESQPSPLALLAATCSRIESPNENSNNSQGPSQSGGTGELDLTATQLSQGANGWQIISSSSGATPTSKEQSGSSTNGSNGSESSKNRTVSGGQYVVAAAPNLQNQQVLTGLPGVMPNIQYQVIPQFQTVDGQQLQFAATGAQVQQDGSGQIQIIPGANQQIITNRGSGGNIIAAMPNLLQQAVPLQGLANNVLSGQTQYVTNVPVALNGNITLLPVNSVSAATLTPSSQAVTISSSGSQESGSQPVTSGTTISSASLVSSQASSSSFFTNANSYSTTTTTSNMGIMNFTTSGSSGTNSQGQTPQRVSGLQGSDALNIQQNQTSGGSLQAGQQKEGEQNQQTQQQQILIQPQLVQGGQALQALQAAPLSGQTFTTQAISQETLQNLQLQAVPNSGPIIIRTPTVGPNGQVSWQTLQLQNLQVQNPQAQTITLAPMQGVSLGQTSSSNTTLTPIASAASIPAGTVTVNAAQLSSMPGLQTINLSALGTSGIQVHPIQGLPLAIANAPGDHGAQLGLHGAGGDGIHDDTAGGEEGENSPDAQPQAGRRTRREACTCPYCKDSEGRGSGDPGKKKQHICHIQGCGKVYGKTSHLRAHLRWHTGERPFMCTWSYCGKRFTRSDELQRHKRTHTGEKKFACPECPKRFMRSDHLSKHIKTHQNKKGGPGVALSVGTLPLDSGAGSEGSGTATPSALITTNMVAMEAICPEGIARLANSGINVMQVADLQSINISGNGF
Sequence of Bile acid receptor (Homo sapiens) (Q96RI1 whole entry, looked up): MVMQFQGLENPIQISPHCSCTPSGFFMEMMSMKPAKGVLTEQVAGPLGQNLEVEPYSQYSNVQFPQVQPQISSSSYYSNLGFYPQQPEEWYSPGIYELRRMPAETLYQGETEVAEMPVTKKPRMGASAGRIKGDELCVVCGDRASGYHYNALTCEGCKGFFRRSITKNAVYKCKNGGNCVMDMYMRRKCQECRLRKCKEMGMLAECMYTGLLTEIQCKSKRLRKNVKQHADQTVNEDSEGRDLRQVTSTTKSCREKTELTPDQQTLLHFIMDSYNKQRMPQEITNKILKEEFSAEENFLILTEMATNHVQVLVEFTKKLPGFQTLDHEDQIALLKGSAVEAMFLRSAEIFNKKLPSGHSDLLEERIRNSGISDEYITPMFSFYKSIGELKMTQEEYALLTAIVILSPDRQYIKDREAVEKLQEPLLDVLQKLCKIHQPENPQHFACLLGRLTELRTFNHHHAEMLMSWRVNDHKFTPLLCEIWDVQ
Sequence of Hypoxia-inducible factor 1-alpha (Homo sapiens) (Q16665 whole entry, looked up): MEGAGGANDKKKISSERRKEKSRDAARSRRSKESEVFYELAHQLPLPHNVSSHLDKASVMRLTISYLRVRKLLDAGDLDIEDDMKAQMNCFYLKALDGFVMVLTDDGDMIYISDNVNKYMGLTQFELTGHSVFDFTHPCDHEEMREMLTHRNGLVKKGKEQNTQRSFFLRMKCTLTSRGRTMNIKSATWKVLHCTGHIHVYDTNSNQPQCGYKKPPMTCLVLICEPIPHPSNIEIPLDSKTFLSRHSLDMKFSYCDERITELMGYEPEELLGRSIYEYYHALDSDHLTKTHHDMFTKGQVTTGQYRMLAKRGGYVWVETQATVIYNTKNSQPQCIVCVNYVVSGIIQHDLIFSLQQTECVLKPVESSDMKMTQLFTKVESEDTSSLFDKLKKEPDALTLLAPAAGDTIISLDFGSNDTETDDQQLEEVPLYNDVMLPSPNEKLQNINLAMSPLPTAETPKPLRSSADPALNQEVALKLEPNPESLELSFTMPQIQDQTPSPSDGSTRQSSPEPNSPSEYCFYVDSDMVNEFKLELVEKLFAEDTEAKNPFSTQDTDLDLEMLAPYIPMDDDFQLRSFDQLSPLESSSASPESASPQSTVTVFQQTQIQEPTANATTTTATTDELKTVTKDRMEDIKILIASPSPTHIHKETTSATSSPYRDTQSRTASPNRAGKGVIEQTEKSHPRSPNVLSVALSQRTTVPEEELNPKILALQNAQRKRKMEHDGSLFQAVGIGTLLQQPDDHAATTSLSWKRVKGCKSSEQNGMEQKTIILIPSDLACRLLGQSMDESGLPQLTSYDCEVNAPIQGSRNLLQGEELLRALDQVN
Sequence of Hepatocyte nuclear factor 6 (Homo sapiens) (Q9UBC0 whole entry, looked up, the tested form may be a part): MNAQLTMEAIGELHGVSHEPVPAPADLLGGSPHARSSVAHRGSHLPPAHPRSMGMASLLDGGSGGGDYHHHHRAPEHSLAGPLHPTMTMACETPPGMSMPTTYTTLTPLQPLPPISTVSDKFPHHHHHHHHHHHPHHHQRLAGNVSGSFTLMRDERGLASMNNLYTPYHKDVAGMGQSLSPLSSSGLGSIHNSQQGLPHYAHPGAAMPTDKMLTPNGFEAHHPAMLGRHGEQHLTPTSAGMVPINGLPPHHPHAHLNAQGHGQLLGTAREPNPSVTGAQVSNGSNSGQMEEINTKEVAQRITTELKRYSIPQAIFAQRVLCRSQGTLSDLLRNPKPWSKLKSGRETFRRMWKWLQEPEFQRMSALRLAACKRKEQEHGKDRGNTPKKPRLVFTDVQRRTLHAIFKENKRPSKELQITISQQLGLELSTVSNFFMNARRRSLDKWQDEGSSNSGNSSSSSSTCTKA

On to `O=C1CC2CC1C1CCCC21` (stereo not given), for which the call in test [1], in [2], in test [3], in test [4], in [5] and in test [6] was inactive. Also, the call in test [7], in test [8], in test [9], in test [10], in test [12] and in [13] was inactive. Moreover, the molecule was called inactive in test [14], in test [15], in test [16], in test [17], in test [18] and in test [19]. Also, the AC50 in test [11] was 40.8 µM (active).
As for `OCCN(CCO)c1ccccc1`, the outcome in [1], in test [2], in test [3], in [4], in test [20] and in [5] was inactive. Further, the outcome in test [6], in test [7], in test [8], in test [10], in test [11] and in test [14] was inactive. The outcome in [15], in test [17], in [18] and in test [19] was inactive.
As for `CC1=NN(c2cc(S(=O)(=O)O)ccc2Cl)C(=O)C1N=Nc1ccccc1` (stereo not given), the call in test [1], in [2], in test [3], in test [4], in test [20] and in test [5] was inactive. The molecule was classed as inactive in test [8], in test [9], in test [10], in test [11], in [12] and in [15]. Also, the result in test [16], in test [17] and in test [19] was inactive.
As to `C=CC(=O)OCCOC1C2CCC1C1CC=CC12` (stereo not given), the result in test [1], in [2], in [3], in [4], in test [20] and in test [5] was inactive. Moreover, the molecule was classed as inactive in [7], in test [8], in test [10], in test [13], in test [14] and in test [15]. The molecule was called inactive in test [16], in test [18] and in test [19].
